Experiment [1] is described as follows: qHTS assay for small molecules that induce genotoxicity in human embryonic kidney cells expressing luciferase-tagged ATAD5 (AID 651632). Note: % is set by controls: 0 for no effect and ±100 for the full control effect; nearly all actives have a fitted effect of over 15% in size. The gist of the method:
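Increased luciferase signal from ATAD5-tagged reporter cells indicates DNA-damage-driven ATAD5 induction. HEK293T cells are treated for 16 hr at 37C before detection with Amplite.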
For orientation: Quantitative high-throughput screening tests each substance at several concentrations.

Experiment [2] in a line: qHTS assay to test for compound auto fluorescence at 590 nm (red) in HepG2 cells (AID 720674). Note: % is set by controls: 0 for no effect and ±100 for the full control effect. The gist of the method:
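Fluorescence at 590 nm emission following 540 nm excitation was recorded from HepG2 wells one hour after compound transfer, with DMSO-only wells as vehicle and Rose Bengal sodium equivalency as the scale.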

The nature of experiment [3]: qHTS assay to test for compound auto fluorescence at 535 nm (green) in HepG2 cells (AID 720675). Note: % is set by controls: 0 for no effect and ±100 for the full control effect.
Experiment [4] in a line: qHTS assay to test for compound auto fluorescence at 460 nm (blue) in HEK293 cells (AID 720678). Note: % is set by controls: 0 for no effect and ±100 for the full control effect. The gist of the method: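 HEK293 cells (2,000 per well, medium with 10% dialyzed FBS) attached for 4-5 hr at 37C, then received compound and stood overnight at 37C, 5% CO2. Blue fluorescence was read at Ex/Em 405/460 nm and expressed relative to triamterene.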
The nature of experiment [5]: qHTS assay to test for compound auto fluorescence at 590 nm (red) in HEK293 cells (AID 720679). Note: % is set by controls: 0 for no effect and ±100 for the full control effect. The gist of the method:
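HEK293 cells (2,000/well, medium with 10% dialyzed FBS) attached for 4-5 hr at 37C, received 23 nL compound and were incubated overnight at 37C, 5% CO2. Red fluorescence was then read at 540/590nm Ex/Em, referenced to Rose Bengal sodium.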

Experiment [6] is described as follows: qHTS assay to test for compound auto fluorescence at 535 nm (green) in HEK293 cells (AID 720680). Note: % is set by controls: 0 for no effect and ±100 for the full control effect.
Experiment [7] is described as follows: qHTS assay to test for compound auto fluorescence at 460 nm (blue) in HEK293 cell free culture (AID 720681). Note: % is set by controls: 0 for no effect and ±100 for the full control effect. The gist of the method:
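Compounds were added to cell-free DMEM with 10% FBS and fluorescence read directly. The blue channel used 405 nm excitation and 460 nm emission, with triamterene as the reference fluorophore.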

Experiment [8] in a line: qHTS assay to test for compound auto fluorescence at 535 nm (green) in HEK293 cell free culture (AID 720682). Note: % is set by controls: 0 for no effect and ±100 for the full control effect. The gist of the method:
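Using fluorescein as calibrant, autofluorescence was quantified at 485/535 nm in cell-free DMEM containing 10% FBS after pintool addition of compound or vehicle.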

A short description of experiment [9]: qHTS assay to test for compound auto fluorescence at 590 nm (red) in HEK293 cell free culture (AID 720683). Note: % is set by controls: 0 for no effect and ±100 for the full control effect. The gist of the method:
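Cell-free wells of DMEM with 10% FBS received compound, and intrinsic fluorescence was read at excitation/emission 540/590 nm. Values expressed as equivalence to Rose Bengal sodium.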

Experiment [10] can be described thus: qHTS assay to test for compound auto fluorescence at 590 nm (red) in HepG2 cell free culture (AID 720684). Note: % is set by controls: 0 for no effect and ±100 for the full control effect. The gist of the method: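 Compounds are added to culture medium (MEM, 10% FBS) lacking cells, then fluorescence is read at excitation 540 nm, emission 590 nm, with Rose Bengal sodium as the equivalency standard.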
The nature of experiment [11]: qHTS assay to test for compound auto fluorescence at 460 nm (blue) in HepG2 cell free culture (AID 720685). Note: % is set by controls: 0 for no effect and ±100 for the full control effect. The gist of the method: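 Compound (23 nL) or DMSO pinned into cell-free MEM with 10% FBS; blue fluorescence read at 405/460 nm excitation/emission, expressed as auto-fluorescence equivalency to triamterene.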
Experiment [12] in a line: qHTS assay to test for compound auto fluorescence at 535 nm (green) in HepG2 cell free culture (AID 720686). Note: % is set by controls: 0 for no effect and ±100 for the full control effect.
Experiment [13] can be described thus: qHTS assay to test for compound auto fluorescence at 460 nm (blue) in HepG2 cells (AID 720687). Note: % is set by controls: 0 for no effect and ±100 for the full control effect. The gist of the method: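 HepG2 cells in MEM with 10% FBS, attached overnight at 37 C, were exposed to compound or DMSO for 1 hr at 37 C, 5% CO2. Blue fluorescence was read at 405/460 nm, with triamterene as reference fluorophore.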
Experiment [14] is described as follows: qHTS assay for small molecule agonists of the p53 signaling pathway - cell viability (AID 651633; calls by dose curve;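 note: p53RE-bla HCT reporter cells with a stable beta-lactamase p53 reporter; % is set by controls: 0 for no effect and ±100 for the full control effect; nearly all actives have a fitted effect of over 30% in size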). The gist of the method: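 p53RE-bla cells were treated with compound for 16 hours at 37 C. Cytotoxicity was then measured as CellTiter-Glo luminescence after 30 min at room temperature.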
Experiment [15] can be described thus: qHTS assay for small molecules that induce genotoxicity in human embryonic kidney cells expressing luciferase-tagged ATAD5 - cell viability (AID 651634; calls by dose curve; note: % is set by controls: 0 for no effect and ±100 for the full control effect; nearly all actives have a fitted effect of over 25% in size). The gist of the method: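 Cytotoxicity counterscreen in HEK293T cells bearing an ATAD5-luciferase reporter: live-cell protease activity measured by CellTiter-Fluor fluorescence after 15.5 hr compound exposure.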

Experiment [16] in a line: qHTS assay for small molecule disruptors of the mitochondrial membrane potential - cell viability (AID 720634; calls by dose curve;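 note: human HepG2 liver cancer cells; % is set by controls: 0 for no effect and ±100 for the full control effect; nearly all actives have a fitted effect of over 20% in size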). The gist of the method:
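After overnight attachment at 37 C, HepG2 cells received compound or DMSO vehicle for 1 hr. Viability is then taken from ATP-driven luminescence following a 30 min room-temperature CellTiter-Glo step.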

A short description of experiment [17]: qHTS assay for small molecule disruptors of the mitochondrial membrane potential (AID 720635). Note: potency is the fitted concentration of half-maximal effect. The gist of the method: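 HepG2 cells exposed to compound 1 hr at 37C, then Mito-MPS dye 30 min. Ratio read of aggregate (540/590 nm) versus monomer (490/535 nm) fluorescence.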
The target in experiment [18] is Glucocorticoid receptor (Homo sapiens) (UniProt P04150). Description: qHTS assay to identify small molecule agonists of the glucocorticoid receptor (GR) signaling pathway (AID 720691; active = well fitted activation curve with a large enough effect in the signal ratio in the repeat runs, not every such curve was filed as active; the % refers to the signal ratio; note: % is set by controls: 0 for no effect and ±100 for the full control effect). To be noted: GR-bla HeLa, beta-lactamase reporter ratio, 18 h; activation: at 62.4 µM (top of the series). The gist of the method:
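Agonist mode in a HeLa line carrying a GRE-controlled beta-lactamase reporter. Compounds act for 18 h at 37 C before a 2 h room-temperature FRET substrate step and fluorescence reading.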

A number with no mark means an inactive call. Results filed as inconclusive are left out. Activity calls are given as the source filed them. Unless noted, calls come from the whole dose curve; as a rule, active = well fitted curve in the direction sought with a large enough effect in the repeat runs; inconclusive = weak or mixed curves; inactive = no such curve, though single readings can be large; an effect the other way counts as inactive or inconclusive.

From PubChem BioAssay (Tox21) come the findings set out here.

Sequence of Glucocorticoid receptor (Homo sapiens) (P04150 whole entry, looked up): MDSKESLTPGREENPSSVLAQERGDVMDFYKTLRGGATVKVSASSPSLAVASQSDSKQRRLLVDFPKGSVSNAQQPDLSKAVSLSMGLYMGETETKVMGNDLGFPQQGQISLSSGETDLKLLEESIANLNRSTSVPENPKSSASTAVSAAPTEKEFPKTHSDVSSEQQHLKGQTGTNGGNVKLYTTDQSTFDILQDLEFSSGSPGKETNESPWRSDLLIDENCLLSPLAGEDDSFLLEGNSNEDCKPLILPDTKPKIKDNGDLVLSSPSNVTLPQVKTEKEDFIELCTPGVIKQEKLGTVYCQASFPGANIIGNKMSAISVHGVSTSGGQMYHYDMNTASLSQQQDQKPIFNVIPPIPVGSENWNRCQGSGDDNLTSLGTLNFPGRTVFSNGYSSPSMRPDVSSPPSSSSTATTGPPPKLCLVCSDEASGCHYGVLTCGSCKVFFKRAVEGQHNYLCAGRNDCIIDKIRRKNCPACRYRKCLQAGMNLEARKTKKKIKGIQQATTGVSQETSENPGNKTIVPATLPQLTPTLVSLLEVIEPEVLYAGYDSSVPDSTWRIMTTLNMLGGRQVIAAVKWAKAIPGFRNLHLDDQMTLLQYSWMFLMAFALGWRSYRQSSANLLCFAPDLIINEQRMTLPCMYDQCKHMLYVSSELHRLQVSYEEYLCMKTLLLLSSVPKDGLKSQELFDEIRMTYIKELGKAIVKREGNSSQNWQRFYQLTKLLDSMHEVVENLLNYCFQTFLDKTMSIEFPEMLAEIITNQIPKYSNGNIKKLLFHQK

Regarding `CCc1cccc(C)c1N(C(=O)CCl)[C@@H](C)COC`, the Potency result in [1], in [3], in experiment [4], in experiment [7], in [11] and in experiment [12] was “inactive” throughout. Also, the Potency result in experiment [13] was “inactive”. Besides, the outcome in experiment [2], in experiment [5], in experiment [6], in [8], in [9] and in [10] was inactive.
In the case of `CC(=O)[O-].CC(=O)[O-].O.O.O.[Pb+2]`, the Potency entry in experiment [14], in experiment [3], in experiment [4], in experiment [7], in experiment [11] and in experiment [12] was “inactive” each time. Moreover, in experiment [13], the Potency entry is “inactive”. For the same compound, the outcome in experiment [2], in experiment [5], in experiment [6], in experiment [8], in experiment [9] and in [10] was inactive.
With `CN(C)c1ccc(N)cc1`, the Potency entry in [14], in experiment [15], in experiment [16], in [3], in [7] and in experiment [11] was “inactive” throughout. Moreover, the Potency entry in [12] and in experiment [13] was “inactive” each time. For the same compound, in [17], the Potency was 8.42 µM (active). Also, the result in experiment [2], in [5], in experiment [6], in [9] and in [10] was inactive.
Turning to `CC(=O)O.CC(=O)O.CC(=O)O.CC(=O)O.CC(=O)O.CC(=O)O.CC(=O)O.O.O.[Cr].[Cr].[Cr]`, the Potency result in experiment [14], in [15], in experiment [3], in [4], in experiment [7] and in experiment [11] was “inactive” throughout. For the same compound, the Potency result in [12] and in experiment [13] was “inactive” throughout. The outcome in [2], in [5], in [6], in experiment [8], in [9] and in experiment [10] was inactive.
Regarding `S=C=NCCc1ccccc1`, the Potency result in experiment [14], in experiment [16], in experiment [3], in [4], in [7] and in [11] was “inactive” throughout. In addition, the Potency entry in [12], in experiment [13] and in experiment [18] was “inactive” throughout. Moreover, in [17], the Potency was 38.6 µM (active). Moreover, the outcome in [2], in experiment [5], in [6], in experiment [8] and in [10] was inactive.
In the case of `CC1CCCC1`, the Potency result in experiment [14], in experiment [16] and in experiment [18] was “inactive” in each case.
For the compound `CC(=O)[O-].CC(=O)[O-].CC(=O)[O-].[Sb+3]`, the activity change, negative = cytotoxicity in experiment [14] is 11.3% [at 8.08 µM]. Further, the activity, negative = cytotoxicity in experiment [15] was 20.6% [at 8.08 µM]. Besides, the fluorescence, relative to Rose Bengal in experiment [2] was -0.0388% [at 3.72 µM]. The fluorescence, % of fluorescein control was -0.114% [at 3.72 µM] in experiment [3] and 0.0057% [at 3.72 µM] in [12]. In addition, in experiment [4], the fluorescence, % of triamterene is -0.0361% [at 3.72 µM]. The fluorescence, % of fluorescent control in [5] is 0.24% [at 3.72 µM]; in experiment [7], -0.0273% [at 3.72 µM]; in [11], -0.11% [at 3.72 µM]; in [13] it was 0.0192% [at 3.72 µM]. For the same compound, the fluorescence, % of fluorescein in experiment [6] is 0.0079% [at 3.72 µM]. Also, the activity change in experiment [8] is -0.0203% [at 3.72 µM]. Also, the fluorescence, % of Rose Bengal in [10] is 0.0344% [at 3.72 µM].
In the case of `C1=CCC=C1`, the Potency entry in [14], in experiment [15], in experiment [3] and in experiment [12] was “inactive” throughout. Further, the call in experiment [2], in experiment [5], in experiment [6], in [8], in experiment [9] and in experiment [10] was inactive.
As to `N#CSCc1ccccc1`, the Potency entry in experiment [14], in experiment [15], in experiment [16], in experiment [3], in [4] and in experiment [7] was “inactive” each time. The Potency result in [11], in experiment [12], in [13] and in experiment [18] was “inactive” each time. Further, the result in [2], in experiment [6], in [8], in [9] and in [10] was inactive.
As for `CC(C)=CC1C(C(=O)OC(C#N)c2cccc(Oc3ccccc3)c2)C1(C)C` (stereo not given), the Potency result in experiment [1], in [16], in [3], in experiment [4], in experiment [7] and in [11] was “inactive” each time. The Potency result in experiment [12], in experiment [13] and in experiment [18] was “inactive” in each case. The outcome in experiment [2], in [5], in [6], in [8], in experiment [9] and in [10] was inactive.
